Inconclusive results are not listed. Calls of active or inactive are those of the source. Rule for the calls, unless noted: active = hit-call score of the fitted dose curve at least 0.9, where 1 is the maximum; inactive = score below 0.9.

The text below walks through data of PubChem BioAssay (EPA / NIEHS).

Experiment [1] has as its target Bile acid receptor (Homo sapiens) (UniProt Q96RI1). Description: ATG_FXR_TRANS: Attagene TRANS-FACTORIAL HepG2 Assay for Farnesoid X Receptor (FXR) (AID 2282979; active = hit-call score of the fitted dose curve at least 0.9, where 1 is the maximum;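 note: hits raise reporter mRNA above DMSO so AC50 marks FXR activation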). Particulars: HepG2 Attagene TRANS FXR-GAL4 reporter transcription. The method, boiled down: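 HepG2 cells were transiently transfected with GAL4-UAS reporters driven by chimeric NR-Gal4 proteins and dosed for 24 h. Reporter mRNA was quantified by RT-PCR, fluorescent labelling, HpaI digestion and capillary electrophoresis, with gain of signal scored versus DMSO.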

A short description of experiment [2]: ATG_M_32_TRANS: Attagene TRANS-FACTORIAL HepG2 Assay for M32 Transcription Factor (Internal Marker) (AID 2282984; active = hit-call score of the fitted dose curve at least 0.9, where 1 is the maximum;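 note: transcript level of a background control reporter unit measured by RT-PCR and capillary electrophoresis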). Particulars: HepG2 Attagene TRANS M32 internal marker reporter. The method, boiled down: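 Read-out: fluorescent reporter cDNA fragments resolved by capillary electrophoresis after RT-PCR of total RNA. Transfected HepG2 cells were exposed to chemical for 24 h. Activity scored in the positive direction relative to DMSO.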

The target in experiment [3] is Nuclear receptor subfamily 4 group A member 2 (Homo sapiens) (UniProt P43354). Description: ATG_NURR1_TRANS: Attagene TRANS-FACTORIAL HepG2 Assay for human Nuclear Receptor Related Protein 1 (NURR1) (AID 2282985; active = hit-call score of the fitted dose curve at least 0.9, where 1 is the maximum). As to conditions: HepG2 Attagene TRANS reporter, mRNA readout. A digest of the protocol: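 Read-out: reporter mRNA induction by RT-PCR plus capillary electrophoresis with fluorescence detection, after 24 h dosing of transfected HepG2 cells. Exogenous NR-Gal4 chimera activity drives GAL4-UAS reporter; activity fitted upward versus DMSO.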

The target of experiment [4] is Transcriptional activator Myb (Homo sapiens) (UniProt P10242). Description: ATG_Myb_CIS: Attagene CIS-FACTORIAL HepG2 Assay for human Myeloblastosis (Myb) Proto-Oncogene Transcription Factor (AID 2282986). As to conditions: HepG2 Attagene CIS-FACTORIAL Myb reporter transcription; actives raise or lower the signal. A digest of the protocol:
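Using HepG2 liver cells bearing transiently transfected cis-promoter reporter constructs, the assay measures induction or loss of reporter mRNA after 24 hours of dosing. Detection used fluorescently labeled RT-PCR products separated by capillary electrophoresis.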

For experiment [5], the target named is Nuclear respiratory factor 1 (Homo sapiens) (UniProt Q16656). The experiment in a line: ATG_NRF1_CIS: Attagene CIS-FACTORIAL HepG2 Assay for human Nuclear Respiratory Factor 1 (NRF1) Orphan Gene (AID 2282987). Particulars: HepG2 NRF1 cis-element reporter, Attagene multiplex; actives raise or lower the signal. The method, boiled down: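 Reporter mRNA induction or loss in HepG2 cells after 24 h dosing; cis-regulated reporter constructs report endogenous transcription-factor activity. Quantified by RT-PCR/capillary electrophoresis fluorescence, DMSO-referenced.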

In experiment [6] the target is Myc proto-oncogene protein (Homo sapiens) (UniProt P01106). The experiment in a line: ATG_Myc_CIS: Attagene CIS-FACTORIAL HepG2 Assay for human Myelocytomatosis (Myc) Proto-Oncogene Transcription Factor (AID 2282990). Particulars: HepG2, Attagene cis-reporter transcription factor activity; actives raise or lower the signal. A digest of the protocol:
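Transiently transfected HepG2 cells bearing cis-promoter reporter units for endogenous transcription factors; 24 h exposure. Reporter mRNA measured by RT-PCR, 6-FAM primer extension, HpaI cut and capillary electrophoresis; bidirectional fit relative to DMSO.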

Experiment [7] can be described thus: ATG_NF_kB_CIS: Attagene CIS-FACTORIAL HepG2 Assay for human Nuclear Factor Kappa B (NF-kB) (AID 2282991). As to conditions: HepG2 Attagene cis-factorial NF-kB reporter mRNA; actives raise or lower the signal. A digest of the protocol: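 DMSO served as negative control and baseline for bidirectional curve fitting. Transiently transfected HepG2 cells were dosed for 24 h, then reporter transcripts were measured by RT-PCR with capillary electrophoresis detection.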

The nature of experiment [8]: ATG_NRF2_ARE_CIS: Attagene CIS-FACTORIAL HepG2 Assay for human Nuclear Factor Erythroid 2 Related Factor 2 (NFR2) response to Antioxidant Response Elements (ARE) (AID 2282992).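 For AC50: reporter mRNA level measured by RT-PCR and capillary electrophoresis fluorescence.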 As to conditions: HepG2 Attagene ARE/NRF2 reporter, transcription factor activity; actives raise or lower the signal. A digest of the protocol:
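Fluorescence intensity of reporter-specific cDNA fragments, separated by capillary electrophoresis, reflects mRNA induction in transfected HepG2 cells at 24 h. Activity is fitted bidirectionally, DMSO serving as baseline.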

A short description of experiment [9]: ATG_Oct_MLP_CIS: Attagene CIS-FACTORIAL HepG2 Assay for human Octamer-Binding Transcription Factor (Oct) (AID 2282993). Particulars: HepG2 Attagene cis-factorial Oct reporter, mRNA; actives raise or lower the signal. A digest of the protocol: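 HepG2 cells transiently transfected with cis-promoter-driven multiplexed reporter transcription units, dosed for 24 h. Reporter mRNA quantified by RT-PCR, fluorescent labelling, HpaI digestion and capillary electrophoresis; bidirectional fits versus DMSO baseline.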

Experiment [10] deals with Cellular tumor antigen p53 (Homo sapiens) (UniProt P04637). Description: ATG_p53_CIS: Attagene CIS-FACTORIAL HepG2 Assay for human p53 Transcription Factor (AID 2282994). As to conditions: HepG2 p53 cis-element reporter, Attagene mRNA; actives raise or lower the signal. The method, boiled down:
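Transiently transfected HepG2 (multiple cis reporter transcription units); exposure 24 h; reporter RNA via RT-PCR, 6-FAM extension, 2 h HpaI digest at 37 C, CE detection; DMSO baseline.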

Experiment [11] in a line: BSK_3C_TissueFactor: BioMAP Diversity Plus: 3C Assay for Tissue Factor Biomarker Activity (AID 2282997). Particulars: BioMAP 3C HUVEC, tissue factor biomarker readout; actives raise or lower the signal. The method, boiled down:
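Tissue Factor measured by ELISA, 24 h after treatment of primary HUVEC in the BioMAP 3C setting.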

The nature of experiment [12]: BSK_3C_uPAR: BioMAP Diversity Plus: 3C Assay for Urokinase-type plasminogen activator receptor (uPAR) Biomarker Activity (AID 2282998). As to conditions: BioMAP 3C HUVEC, uPAR biomarker ELISA; actives raise or lower the signal. The method, boiled down: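 Human umbilical vein endothelial primary cells were exposed to test chemical for 24 h. Cell-surface uPAR was then quantified by ELISA, and responses were fitted bidirectionally against DMSO as negative control and baseline.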
In general terms: An ELISA detects its analyte on a solid surface through an enzyme-linked reagent.

A short description of experiment [13]: BSK_3C_VCAM1: BioMAP Diversity Plus: 3C Assay for Vascular cell adhesion molecule 1 (VCAM1) Biomarker Activity (AID 2282999). Particulars: BioMAP 3C HUVEC, VCAM1 ELISA, cytokine-stimulated; actives raise or lower the signal. The method, boiled down: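 HUVEC primary cells, 24 h compound exposure; VCAM-1 by ELISA; gain/loss of signal fitted bidirectionally vs DMSO baseline.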

Experiment [14] can be described thus: BSK_4H_Eotaxin3: BioMAP Diversity Plus: 4H Assay for Eotaxin 3 Biomarker Activity (AID 2283000).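 For outcome: CCL26 protein level quantified by ELISA in parallel with SRB cytotoxicity check.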 Particulars: primary human endothelial cells (HUVEC); actives raise or lower the signal. A digest of the protocol:
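Eotaxin-3 (CCL26) levels were measured by ELISA in HUVEC primary cultures 24 h post-dosing. Gain or loss of signal was fitted in both directions, with DMSO serving as baseline and negative control.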

The nature of experiment [15]: ATG_M_06_TRANS: Attagene TRANS-FACTORIAL HepG2 Assay for M06 Transcription Factor (Internal Marker) (AID 2282983; active = hit-call score of the fitted dose curve at least 0.9, where 1 is the maximum;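 note: reporter transcript level by RT-PCR then capillary electrophoresis fluorescence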). Particulars: HepG2 Attagene TRANS M06 internal marker reporter. A digest of the protocol:
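mRNA levels of a reporter transcript, quantified as FAM fluorescence on capillary electrophoresis, served as readout. HepG2 cells expressing exogenous GAL4-chimera reporter constructs were exposed for 24 h. Gain of signal over DMSO was evaluated.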

Experiment [16] deals with Oxysterols receptor LXR-alpha (Homo sapiens) (UniProt Q13133). The experiment in a line: ATG_LXRa_TRANS: Attagene TRANS-FACTORIAL HepG2 Assay for human Liver X Receptor alpha (LXRa) (AID 2282980; active = hit-call score of the fitted dose curve at least 0.9, where 1 is the maximum). As to conditions: HepG2 Attagene TRANS reporter, LXRa transactivation. The method, boiled down:
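HepG2 cells transiently transfected with GAL4-UAS reporter units for chimeric NR-Gal4 proteins, exposed to chemicals for 24 h. Reporter mRNA quantified by RT-PCR and capillary electrophoresis; gain of signal fitted relative to DMSO.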

Experiment [17] addresses Hepatocyte nuclear factor 4-alpha (Homo sapiens) (UniProt P41235). The experiment in a line: ATG_HNF4a_TRANS: Attagene TRANS-FACTORIAL HepG2 Assay for human Hepatocyte Nuclear Factor 4 alpha (HNF4a) (AID 2282982; active = hit-call score of the fitted dose curve at least 0.9, where 1 is the maximum). Particulars: HepG2 HNF4a transactivation reporter, mRNA readout. A digest of the protocol:
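Transient MRTU transfection of HepG2, 24 h dosing. Readout: reporter mRNA via RT-PCR + capillary electrophoresis, fluorescence; activity fit upward relative to DMSO control.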

Experiment [18] in a line: ATG_NFI_CIS: Attagene CIS-FACTORIAL HepG2 Assay for human Nuclear Factor I (NFI) (AID 2282989). As to conditions: HepG2 cis-regulatory reporter, NFI response element transcription; actives raise or lower the signal. A digest of the protocol:
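HepG2 cells transiently transfected with cis-element-driven multiplexed reporter transcription units, dosed for 24 h. Reporter mRNA quantified by RT-PCR, fluorescent labelling, HpaI digestion and capillary electrophoresis; bidirectional fit versus DMSO baseline.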

Oxysterols receptor LXR-alpha (Homo sapiens), sequence (Q13133 whole entry, looked up, the tested form may be a part): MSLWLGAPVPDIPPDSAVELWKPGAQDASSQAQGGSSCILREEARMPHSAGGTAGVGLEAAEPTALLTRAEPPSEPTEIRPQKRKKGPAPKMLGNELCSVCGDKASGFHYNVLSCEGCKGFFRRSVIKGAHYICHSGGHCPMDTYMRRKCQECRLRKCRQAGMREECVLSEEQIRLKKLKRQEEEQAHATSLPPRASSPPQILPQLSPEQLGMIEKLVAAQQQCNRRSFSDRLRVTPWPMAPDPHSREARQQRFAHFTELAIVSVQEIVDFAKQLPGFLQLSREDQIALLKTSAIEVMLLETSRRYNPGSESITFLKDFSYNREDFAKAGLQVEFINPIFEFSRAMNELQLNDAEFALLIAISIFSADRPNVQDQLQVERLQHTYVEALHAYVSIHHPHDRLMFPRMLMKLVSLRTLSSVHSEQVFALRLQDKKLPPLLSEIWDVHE
Myc proto-oncogene protein (Homo sapiens), sequence (P01106 whole entry, looked up): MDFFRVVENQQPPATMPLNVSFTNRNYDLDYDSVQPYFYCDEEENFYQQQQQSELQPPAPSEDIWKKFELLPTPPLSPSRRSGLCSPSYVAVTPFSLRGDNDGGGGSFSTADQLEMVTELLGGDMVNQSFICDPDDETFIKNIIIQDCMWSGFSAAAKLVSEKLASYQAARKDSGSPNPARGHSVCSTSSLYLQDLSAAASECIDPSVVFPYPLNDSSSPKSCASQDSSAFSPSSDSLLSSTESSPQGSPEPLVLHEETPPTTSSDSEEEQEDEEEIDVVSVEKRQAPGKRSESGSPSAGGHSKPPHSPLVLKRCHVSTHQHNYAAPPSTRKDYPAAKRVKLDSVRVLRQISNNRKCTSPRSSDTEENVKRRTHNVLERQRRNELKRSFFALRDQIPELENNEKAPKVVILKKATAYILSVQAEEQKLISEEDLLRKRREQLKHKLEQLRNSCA
Hepatocyte nuclear factor 4-alpha (Homo sapiens), sequence (P41235 whole entry, looked up): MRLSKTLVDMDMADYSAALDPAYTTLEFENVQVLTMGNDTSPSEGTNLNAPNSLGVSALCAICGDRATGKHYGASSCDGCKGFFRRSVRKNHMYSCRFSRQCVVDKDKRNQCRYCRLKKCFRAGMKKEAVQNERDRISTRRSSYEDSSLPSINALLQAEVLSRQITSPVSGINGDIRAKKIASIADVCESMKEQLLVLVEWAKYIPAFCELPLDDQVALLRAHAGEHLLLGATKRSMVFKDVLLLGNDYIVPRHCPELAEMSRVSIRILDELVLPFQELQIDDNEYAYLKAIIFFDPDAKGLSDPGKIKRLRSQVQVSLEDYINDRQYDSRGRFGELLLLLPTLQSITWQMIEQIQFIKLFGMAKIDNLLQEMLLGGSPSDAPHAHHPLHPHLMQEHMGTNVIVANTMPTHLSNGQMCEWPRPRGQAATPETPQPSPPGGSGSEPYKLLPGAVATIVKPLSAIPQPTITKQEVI
Nuclear receptor subfamily 4 group A member 2 (Homo sapiens), sequence (P43354 whole entry, looked up, the tested form may be a part): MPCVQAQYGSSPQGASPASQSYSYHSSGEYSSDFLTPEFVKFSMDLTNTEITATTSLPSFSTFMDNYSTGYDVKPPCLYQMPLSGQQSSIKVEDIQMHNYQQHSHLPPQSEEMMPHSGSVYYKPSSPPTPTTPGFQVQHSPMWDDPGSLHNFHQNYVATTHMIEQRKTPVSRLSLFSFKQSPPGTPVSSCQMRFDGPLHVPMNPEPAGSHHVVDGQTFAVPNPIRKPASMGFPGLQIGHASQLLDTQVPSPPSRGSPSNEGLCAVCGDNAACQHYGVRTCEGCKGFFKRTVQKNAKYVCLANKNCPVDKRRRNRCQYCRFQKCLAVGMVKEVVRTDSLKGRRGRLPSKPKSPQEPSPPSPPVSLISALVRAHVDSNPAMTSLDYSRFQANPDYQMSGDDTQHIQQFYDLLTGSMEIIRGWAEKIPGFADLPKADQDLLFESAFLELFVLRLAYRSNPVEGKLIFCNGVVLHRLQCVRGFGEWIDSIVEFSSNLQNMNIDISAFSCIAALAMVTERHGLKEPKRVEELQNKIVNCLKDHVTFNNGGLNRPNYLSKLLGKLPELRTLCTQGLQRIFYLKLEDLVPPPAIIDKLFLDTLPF
Nuclear respiratory factor 1 (Homo sapiens), sequence (Q16656 whole entry, looked up): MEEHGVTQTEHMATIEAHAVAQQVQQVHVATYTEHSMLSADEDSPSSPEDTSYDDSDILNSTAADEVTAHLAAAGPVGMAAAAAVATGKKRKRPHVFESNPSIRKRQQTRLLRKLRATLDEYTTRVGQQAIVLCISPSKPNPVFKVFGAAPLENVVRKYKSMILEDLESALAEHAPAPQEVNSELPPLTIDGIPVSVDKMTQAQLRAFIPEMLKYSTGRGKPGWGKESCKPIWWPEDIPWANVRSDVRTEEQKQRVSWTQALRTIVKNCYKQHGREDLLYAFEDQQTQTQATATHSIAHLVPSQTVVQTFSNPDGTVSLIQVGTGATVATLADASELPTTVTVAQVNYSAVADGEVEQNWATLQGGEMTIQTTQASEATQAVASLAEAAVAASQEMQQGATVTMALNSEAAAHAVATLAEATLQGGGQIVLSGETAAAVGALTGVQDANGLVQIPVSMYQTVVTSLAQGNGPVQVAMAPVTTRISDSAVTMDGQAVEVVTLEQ
Transcriptional activator Myb (Homo sapiens), sequence (P10242 whole entry, looked up): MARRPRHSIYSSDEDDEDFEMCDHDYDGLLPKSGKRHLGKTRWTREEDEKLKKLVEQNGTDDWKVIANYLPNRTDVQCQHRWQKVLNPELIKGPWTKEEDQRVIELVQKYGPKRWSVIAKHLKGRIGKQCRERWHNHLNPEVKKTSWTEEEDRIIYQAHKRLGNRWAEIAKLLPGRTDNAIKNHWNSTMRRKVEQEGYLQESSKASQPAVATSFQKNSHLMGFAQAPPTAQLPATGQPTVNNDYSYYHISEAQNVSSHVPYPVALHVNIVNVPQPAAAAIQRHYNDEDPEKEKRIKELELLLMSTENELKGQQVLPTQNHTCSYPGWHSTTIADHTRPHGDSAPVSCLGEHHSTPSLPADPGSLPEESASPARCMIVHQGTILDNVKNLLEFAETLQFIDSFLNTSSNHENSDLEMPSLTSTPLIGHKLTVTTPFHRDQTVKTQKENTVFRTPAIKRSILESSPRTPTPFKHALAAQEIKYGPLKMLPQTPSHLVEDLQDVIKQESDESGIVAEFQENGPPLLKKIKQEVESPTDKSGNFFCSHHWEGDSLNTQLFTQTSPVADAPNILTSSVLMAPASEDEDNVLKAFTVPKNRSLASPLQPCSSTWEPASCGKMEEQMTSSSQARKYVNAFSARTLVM
Cellular tumor antigen p53 (Homo sapiens), sequence (P04637 whole entry, looked up): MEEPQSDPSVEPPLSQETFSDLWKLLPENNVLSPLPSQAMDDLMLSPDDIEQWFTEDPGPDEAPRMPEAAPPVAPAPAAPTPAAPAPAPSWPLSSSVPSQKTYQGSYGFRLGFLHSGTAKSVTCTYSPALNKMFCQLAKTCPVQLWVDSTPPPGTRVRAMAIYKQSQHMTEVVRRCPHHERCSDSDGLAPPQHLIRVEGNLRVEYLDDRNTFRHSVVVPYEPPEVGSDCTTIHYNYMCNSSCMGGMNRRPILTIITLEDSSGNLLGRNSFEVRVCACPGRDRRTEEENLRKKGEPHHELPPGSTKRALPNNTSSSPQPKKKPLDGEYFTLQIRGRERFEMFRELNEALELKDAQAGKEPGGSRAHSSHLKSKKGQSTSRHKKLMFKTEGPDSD
Bile acid receptor (Homo sapiens), sequence (Q96RI1 whole entry, looked up, the tested form may be a part): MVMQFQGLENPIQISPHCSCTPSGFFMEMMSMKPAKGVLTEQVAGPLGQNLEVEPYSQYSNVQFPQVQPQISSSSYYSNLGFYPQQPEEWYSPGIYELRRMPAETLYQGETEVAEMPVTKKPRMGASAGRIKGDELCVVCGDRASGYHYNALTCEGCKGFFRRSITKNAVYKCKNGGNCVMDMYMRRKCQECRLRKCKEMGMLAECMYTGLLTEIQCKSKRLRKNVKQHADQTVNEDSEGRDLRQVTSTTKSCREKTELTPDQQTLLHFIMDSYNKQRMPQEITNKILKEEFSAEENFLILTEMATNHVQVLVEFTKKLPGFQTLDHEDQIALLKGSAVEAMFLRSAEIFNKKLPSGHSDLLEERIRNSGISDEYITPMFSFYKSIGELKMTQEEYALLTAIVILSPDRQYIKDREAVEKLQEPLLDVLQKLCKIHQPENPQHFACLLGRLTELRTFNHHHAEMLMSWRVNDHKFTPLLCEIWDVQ

Broadly, the AC50 is the concentration giving half of the maximal activity seen. `CN1C(=O)N(c2ccccc2Br)Cc2cnc(Nc3ccc4c(c3)OCC(CO)O4)nc21` (stereo not given): the compound was called inactive in experiment [1], in experiment [2], in experiment [3], in experiment [4], in [5] and in experiment [7]. For the same compound, the call in experiment [8] was inactive. In addition, the AC50 in experiment [6] is 2.93 µM (active); in experiment [9] it was 9.54 µM (active); in experiment [10], 0.0368 µM (active); in experiment [11] it was 9.9 µM (active); in experiment [12] it was 10.7 µM (active); in experiment [13] it was 33.6 µM (active). For the same compound, the AC50 in [14] was 9.49 µM (active).
In the case of `CC(C)(C)c1cc(/C=C2\SC(N)=NC2=O)cc(C(C)(C)C)c1O`, the compound was called inactive in experiment [15], in experiment [2], in experiment [3], in experiment [4], in experiment [5] and in experiment [6]. Further, the result in experiment [7] was inactive. The AC50 in experiment [8] is 11.6 µM (active); in [9], 16.2 µM (active); in experiment [10], 11 µM (active); in experiment [11], 14.8 µM (active); in experiment [12], 31.6 µM (active); in experiment [13], 29.4 µM (active). Further, the AC50 in experiment [14] is 30.4 µM (active).
Turning to `O=C1O[C@H]([C@@H](O)CO)C(O)=C1O`, the compound was called inactive in experiment [16], in experiment [17], in experiment [15], in [2], in [3] and in experiment [4]. In addition, the compound was called inactive in [5], in experiment [6], in experiment [8], in experiment [9], in experiment [10] and in experiment [11]. In addition, the result in experiment [12], in experiment [13] and in experiment [14] was inactive.
As for `O=c1ccc2ccccc2o1`, the outcome in experiment [15], in [4], in experiment [5], in experiment [18], in [6] and in experiment [7] was inactive. Further, the result in experiment [8], in experiment [9], in [10], in [11], in experiment [12] and in experiment [13] was inactive. Also, the outcome in experiment [14] was inactive.
Regarding `CC(C)(O)c1ccc(CNC(=O)c2cccnc2Oc2ccc3nonc3c2)cc1`, the outcome in [15], in experiment [2], in [3], in [4], in experiment [5] and in experiment [18] was inactive. Also, the outcome in [6], in experiment [7], in experiment [8], in experiment [9], in experiment [10] and in experiment [11] was inactive. Also, the outcome in [12], in experiment [13] and in experiment [14] was inactive.
As for `Oc1ccccc1`, the compound was classed as inactive in [16], in experiment [17], in [2], in [3], in [4] and in [5]. In addition, the outcome in experiment [6], in [8], in [9], in experiment [10], in experiment [11] and in experiment [12] was inactive. The outcome in [13] and in [14] was inactive.
Regarding `Cc1occc1C(=O)Nc1ccc(C(=O)N2CCC(F)(F)/C(=C\C(=O)N3CCC(N4CCCCC4)CC3)c3ccccc32)cc1`, the compound was classed as inactive in experiment [16], in experiment [17], in experiment [15], in experiment [2], in experiment [4] and in experiment [5]. Also, the compound was called inactive in experiment [10], in experiment [11], in [12], in experiment [13] and in experiment [14]. For the same compound, the AC50 in [6] is 58.3 µM (active); in [7] it was 18.5 µM (active); in [8], 22 µM (active); in [9], 49.6 µM (active).
